According to the supplement of paper PMC3842684:

How the values were obtained:
[1] = tested on: P. falciparum NF54-pfs16-GFP early (I-III) stage gametocytes; assay: relative % inhibition of viable gametocyte number; higher = more gametocytocidal; details: stage: early (I-III) gametocyte, incubation 72 h
Method in brief: (§1)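 In 384-well poly-D-lysine imaging plates, NF54 pfs16-GFP gametocytes (magnet-isolated, early I/IIa on day 2 or late on day 8; 10% parasitaemia, 0.1% haematocrit) received compound in duplicate at 5 or 0.5 µM. Plates stood 72 h at 37°C in 5% CO2 and 5% O2, then overnight with MitoTracker Red before confocal imaging, where elongated GFP objects with MitoTracker signal above cut-off counted as viable. Relative inhibition was calculated against vehicle and positive-control wells on the same plate.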

[2] = tested on: P. falciparum NF54-pfs16-GFP late (IV-V) stage gametocytes; assay: as above; details: stage: late (IV-V) gametocyte, incubation 72 h
Method in brief: as §1

Row | Compound | relative % inhibition ([1]; 0.5 µM) | relative % inhibition ([1]; 5 µM) | relative % inhibition ([2]; 0.5 µM) | relative % inhibition ([2]; 5 µM)
1 | c1ccc(C2=Nc3ccccc3N=C(c3ccccc3)c3ccccc32)cc1 | 35.8% | 101% | 15.2% | 47.2%
2 | Cc1sc(NC(=O)c2ccccc2)c(C(c2cccs2)N2CCN(c3ccccc3)CC2)c1C (stereo not given) | 17.7% | 12.8% | 43.3% | 77%
3 | CCCn1c(=N)c(C(=O)NC2CCCCC2)cc2c(=O)n3cccc(C)c3nc21 | 13.4% | 24.4% | -19.9% | 8.02%
4 | CCCCNc1nc(NC(C)(C)C)nc(NC(C)(C)C)n1 | -7.87% | 40.6% | 31.7% | 43.5%
5 | COc1ccc(-c2cn3c(C(=O)Nc4ccccc4Cl)c(-c4ccccc4)c4c3n2CCCC4)cc1 | 10.5% | 30.9% | 4.28% | 22.5%
6 | COc1ccc(Nc2nc(NCc3ccccc3)c3ccccc3n2)cc1 | 84.8% | 98.1% | 81.6% | 107%
7 | COc1ccc(NC(=O)C2c3ccccc3C(=O)N(CC(C)C)C2c2cccs2)cc1 (stereo not given) | 52.4% | 102% | 25.7% | 52.6%
8 | O=C(Nc1ccc(Cl)cc1)N1CCN(c2ccc3nncn3n2)CC1 | 18% | 6.7% | 4.09% | -7.25%
9 | O=C(Nc1ccc(CN2CCOCC2)cc1)c1ccc(-c2cc(Cl)ccc2Cl)o1 | -3.41% | 20.9% | -18.1% | 21.4%
10 | O=C(c1ccccc1F)N(Cc1ccc(Cl)cc1)c1ccccn1 | -17.2% | -20.6% | 2.03% | 16.8%
11 | COc1ccc(-n2ccnc2SCC(=O)Nc2cc(C)ccc2C)c(OC)c1 | 3.61% | -5.2% | -4.39% | 15.9%
12 | Cc1c(C)n(Cc2ccc(F)cc2)c2ccc(C(=O)NCc3ccco3)cc12 | 19.2% | -8.91% | 16.9% | 21.7%
13 | CCOC(=O)c1cnc2ccc(OC)cc2c1NCc1ccccc1 | 26.4% | 17.1% | 10.1% | 2.07%
14 | CCN(CC)CCNc1ncnc2c1[nH]c1ccc(Br)cc12 | -15.3% | 61.4% | 12.4% | 27.1%
15 | c1ccc2c(NCCc3c[nH]c4ccccc34)c3ccccc3nc2c1 | 37.7% | 89.1% | -14.3% | 29.7%
16 | COc1ccccc1N1CCN(C(CNS(=O)(=O)c2ccc(Cl)cc2)c2cccnc2)CC1 (stereo not given) | -2.86% | 41.8% | -0.978% | 32.7%
17 | CC(C)(C)c1ccc(C2CC3=Nc4ccccc4N(C(=O)c4ccccc4Cl)C(c4ccc(F)cc4)C3=C(O)C2)cc1 (stereo not given) | 20% | 80.4% | 60.8% | 89.9%
18 | Cc1cc(Nc2ccc3ccccc3c2)n2ncnc2n1 | -10.4% | 3.61% | 1.55% | 8.91%
19 | CC(NCc1ccccc1)c1cc(Cl)ccc1O (stereo not given) | 15.7% | 89.5% | 15.3% | 53.3%
20 | CC1(c2ccccc2)Nc2ccccc2-c2nc3ccccc3n21 (stereo not given) | 1.27% | 32.3% | 46.2% | 46.6%
21 | CCCCN(CCCC)S(=O)(=O)c1ccc(NC(=O)c2ccco2)cc1 | 16.5% | 7.65% | 7.52% | 1%
22 | Cc1c(C)n(CC(O)CNC2CCCCC2C)c2ccccc12 (stereo not given) | 41.6% | 98.7% | 34.2% | 54.5%
23 | CCOc1ccc2nc(C)cc(Nc3ccc(N(C)C)cc3)c2c1 | 15.2% | -42.1% | -6.75% | -10.3%
24 | COc1ccc(C=C2SC(Nc3ccc(F)cc3)=NC2=O)c(OC)c1 | 2.18% | 8.91% | 24.9% | 87.9%

Row | Compound | relative % inhibition ([1]; 0.5 µM) | relative % inhibition ([1]; 5 µM) | relative % inhibition ([2]; 0.5 µM) | relative % inhibition ([2]; 5 µM)
25 | CCOC(=O)c1c(NC(=O)c2ccccc2)sc2c(O)c(CN(CC)CC)ccc12 | 28.6% | 94.9% | 64.2% | 89.6%
26 | COc1ccc2nc(C)cc(Nc3cccc(O)c3)c2c1 | 2.97% | 3.08% | -18.7% | -9.92%
27 | CC(C)CNC(=O)c1c(N)n(CCc2ccccc2F)c2nc3ccccc3nc12 | -1.27% | 3.8% | 3.01% | 8.27%
28 | Cc1ccc(C)c(Cn2c(N3CCC(C(=O)NCc4cccs4)CC3)nc3ccccc32)c1 | 13.8% | 39.4% | 6.18% | 31.6%
29 | O=C(NC1CCN(Cc2ccccc2)CC1)c1cc(-c2ccncc2)nc2ccc(Cl)cc12 | 17.7% | 64.3% | -28.1% | -1.38%
30 | COc1ccccc1CNC(=O)CCn1c(=O)[nH]c2ccsc2c1=O | 16.9% | 2.5% | -0.5% | 0%
31 | CCN(CC)CCNc1ccnc2cc(Cl)ccc12 | -1.61% | 100% | 18.2% | 14.7%
32 | O=C(Nc1ccc(-c2nc3cc4ccccc4cc3[nH]2)cc1)c1cccc(Br)c1 | 23.2% | 34.5% | -2.59% | 7.93%
33 | Nc1ccn(C2O[C@H](CO)[C@@H](O)[C@H]2O)c(=O)n1 (stereo not given in full) | -12.7% | 9.7% | 8.91% | -10.9%
34 | COc1ccc(OC)c(C2C3=C(CC(C)(C)CC3=O)N(c3ccc(Cl)c(Cl)c3)C3=C2C(=O)CC(C)(C)C3)c1 | 13.6% | 67.1% | 13.8% | 79.2%
35 | CN1CCN(c2ncnc3c2[nH]c2ccc(Cl)cc23)CC1 | 9.76% | 20.1% | 2.38% | 7.14%
36 | CC(C)CCNCC(O)Cn1c2ccccc2c2ccccc21 (stereo not given) | 23.7% | 102% | 19% | 82.9%
37 | CCOC(=O)c1cnc2c(C)cccc2c1Nc1ccc(C(C)=O)cc1 | -9.17% | 7.93% | 7.91% | -0.973%
38 | CC(=O)NCCc1nc2ccccc2n1Cc1ccc(C(C)C)cc1 | 8.03% | 50.5% | -8.38% | 2.88%
39 | Nc1ccc(-c2nc3cc(Cc4ccc5[nH]c(-c6ccc(N)cc6)nc5c4)ccc3[nH]2)cc1 | 14.7% | 100% | 14.6% | 85.1%
40 | CC(C)(C)c1ccc(C(=O)Nc2c3c(nn2-c2cccc(Cl)c2)CSC3)cc1 | -12.5% | 10.5% | -5.32% | 8.85%
41 | Cc1ccc2c(C)nc(Nc3nc(C)cc(-c4ccccc4)n3)nc2c1 | 38% | 88.6% | 111% | 113%
42 | Cc1ccc(C(=O)c2oc3ccc4c(C)cc(=O)oc4c3c2C)cc1 | 8.47% | -0.0271% | 0.817% | 12%
43 | Cc1ccc(C)c(-c2csc(Nc3ccc(C)c(C)c3)n2)c1 | 9.93% | -13.3% | 15.6% | 41.4%
44 | Cc1ccc2cc3c(N)c4c(C)ccc(C)c4nc3nc2c1 | 4.09% | 91% | 8.68% | 50.1%
45 | CCOc1ccc2nc(C)cc(Nc3ccc(Br)cc3)c2c1 | 38.4% | 58.5% | 14.7% | 57.1%
46 | COc1ccc(C(O)(CCC(C)C)C(CN2CCOCC2)c2ccc(Cl)cc2)cc1 (stereo not given) | 6.71% | 94.3% | 12.1% | 25%
47 | COc1ccc(C(=O)Nc2ccc3nc(N4CCCCC4)cc(C)c3c2)cc1OC | -8% | 7.62% | 3.3% | 51.2%
48 | CSC1=NC(=Nc2c(C)cccc2C)C2(CCC(C(C)(C)C)CC2)N1c1ccc(Cl)cc1 (stereo not given) | 24.7% | 4.25% | 93.4% | 103%

Row | Compound | relative % inhibition ([1]; 0.5 µM) | relative % inhibition ([1]; 5 µM) | relative % inhibition ([2]; 0.5 µM) | relative % inhibition ([2]; 5 µM)
49 | Cc1cc(Nc2ccc(OCc3ccccc3)cc2)nc2cc(O)ccc12 | 12.6% | 95.1% | 35.1% | 78.3%
50 | COc1cc(-c2nc(-c3ccc(Sc4ccccc4)cc3)c(-c3ccccc3)[nH]2)cc(OC)c1O | 27% | 86.1% | 3.44% | -21%
51 | Cc1cc(C)c2c(c1)OCN(Cc1ccccc1Cl)C2 | 59.9% | 93.6% | 31.1% | 47.8%
52 | CCCCOC(=O)c1ccc(Nc2cc(C)nc3ccc(OC)cc23)cc1 | -28.1% | 70% | 13.1% | 18.5%
53 | CCN1CCN(c2c(C(=O)c3ccccc3)cnc3cc(OC)c(OC)cc23)CC1 | 2.47% | -13.5% | 12.1% | -8.91%
54 | COCCNCC(O)Cn1c2ccc(Cl)cc2c2cc(Cl)ccc21 (stereo not given) | 5.62% | 62.7% | 52.3% | 96.1%
55 | CCCCCCc1cc2cc(-c3nc4ccccc4[nH]3)c(=Nc3ccccc3C)oc2cc1O | 60.1% | 100% | 35% | 52.7%
56 | CCOC(=O)C1=C(C)N=c2sc(=Cc3ccccc3O)c(=O)n2C1c1ccc(OC)c2ccccc12 (stereo not given) | -2.21% | 86.4% | 65.8% | 61.1%
57 | CCOC(=O)C1=C(C)N=c2sc(=Cc3cc(Cl)ccc3O)c(=O)n2C1c1ccc(OC)cc1 (stereo not given) | 105% | 108% | 94.5% | 103%
58 | COCCN(C(=O)Cc1cccs1)C(C(=O)NCc1ccc(OC)cc1)c1ccc(C(C)C)cc1 (stereo not given) | 25.1% | 5.52% | 13.7% | -1.94%
59 | OC(Cn1nnc2ccccc21)Cn1c2ccc(Br)cc2c2cc(Br)ccc21 (stereo not given) | 5.28% | 83.6% | 18.2% | 43.4%
60 | CCOc1cc2c(cc1OCC)C(c1cc(Cl)c(O)c(OCC)c1)NCC2 (stereo not given) | 8.41% | 94.7% | 29.4% | 18.2%
61 | COc1cccc(-c2nn(C)c3sc(C(=O)NCCN4CCN(c5ccccc5F)CC4)cc23)c1 | 12.4% | 82.5% | 16.7% | 4.42%
62 | COc1cc2c3cc1Oc1c(OC)c(OC)cc4c1C(Cc1ccc(O)c(c1)Oc1ccc(cc1)CC3N(C)CC2)N(C)CC4 (stereo not given) | 1.03% | 73.4% | -24.9% | 23.7%
63 | O=C(Nc1ccc(N2CCCCC2)c(Cl)c1)c1ccc(Br)o1 | 5.95% | 8.62% | 6.1% | 22.2%
64 | COc1cc(OC)c(N(C)C(=O)c2cc3c(s2)-c2ccccc2S(=O)(=O)C3)cc1Cl | 52.2% | 93.9% | 28.5% | 44.6%
65 | O=C(NNc1cc(N2CCCC2)nc(N2CCCC2)n1)c1ccccc1 | -9.28% | -5.49% | 10.9% | 16.3%
66 | CCOC(=O)c1cnc2c(C)cc(C)cc2c1Nc1ccc(OC)c(OC)c1 | 2.37% | 7.56% | -4.75% | 3.59%
67 | O=C(NCC1Cc2cccc(-c3ccncc3)c2O1)c1csc2c1CCCC2 (stereo not given) | -5.92% | 6.48% | 5.28% | -0.912%
68 | Cc1[nH]c(-c2ccc(F)cc2)cc1C(=O)NC1CCN(Cc2ccccc2)CC1 | 14.7% | 75.3% | 6.29% | 15.4%
69 | Cc1ccc(-c2cc(C(=O)Nc3ccc(S(=O)(=O)N4CCCCC4)cc3)[nH]n2)c(O)c1 | 18% | 51% | -1.52% | 2.43%
70 | O=C(CSc1nccn2nc(-c3ccccc3)cc12)Nc1cc(C(F)(F)F)ccc1Cl | 3.61% | -9.64% | 15.1% | -0.775%
